# Bioassay records from PubChem.
# In the library only some 7.3% were active in any assay of this set; here they are far more common.
# Tau fibril FP: qHTS for Inhibitors of Tau Fibril Formation, Fluorescence Polarization. Microtubule-associated protein tau (Homo sapiens), P10636. K18 P301L tau heparin fibrillization, Alexa594 FP, 6 h. Potency, µM (titrated, usually from 57.7 µM), actives largely listed as inhibitors. actives 0.39% (n = 280,000). AID 1468, 2008; also: nearly all actives have a fitted effect of over 55% in size
# Target sequence (P10636 561-689 P618L limits assumed): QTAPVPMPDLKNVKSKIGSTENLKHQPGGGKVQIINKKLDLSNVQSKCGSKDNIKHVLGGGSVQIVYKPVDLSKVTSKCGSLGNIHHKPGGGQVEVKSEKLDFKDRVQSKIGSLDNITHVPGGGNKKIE
#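 FP of Alexa 594-tau after heparin (20 uM) induction. Substrate: human K18 P301L, 15 uM unlabeled, 0.24 uM labeled. Buffer 100 mM sodium acetate pH 7. 6 hr, 37 C.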
# VP16 counter: VP16 counterscreen qHTS for inhibitors of ROR gamma transcriptional activity; AID 2546, 2010; Potency, µM (doses to about 53.6 µM), actives largely listed as inhibitors; actives 3.5% (n = 310,000); Drosophila S2 Gal4-VP16 UAS-luciferase, luminescence, 20 h;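 also: Gal4-VP16 expression switched on by copper sulfate through the metallothionein promoter; nearly all actives have a fitted effect of over 50% in size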
# Tau fluor cs: Counterscreen qHTS for Inhibitors of Tau Fibril Formation, Fluorescence Polarization. tau K18 P301L Alexa594 fluorescence, heparin fibrillization. Potency, µM (top dose mostly 57.7 µM). actives 0.93% (n = 280,000); also: nearly all actives have a fitted effect of over 55% in size
#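 Human tau K18 P301L (15 uM unlabeled, 0.24 uM Alexa 594-labeled) in 100 mM sodium acetate pH 7 with 20 uM heparin, 6 hr at 37 C. ThT 30 uM added, 1 hr ambient; Alexa 594 FP and total fluorescence read at 555/632 nm.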
# Tau ThT inhib: qHTS for Inhibitors of Tau Fibril Formation, Thioflavin T Binding; recombinant tau K18 P301L (four-repeat tau fragment), heparin-induced fibrillization, ThT fluorescence; Potency, µM (highest dose often 57.4 µM), hits mostly inhibitors; actives 2.1% (n = 270,000); also: nearly all actives have a fitted effect of over 55% in size
#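 In this qHTS, human K18 P301L tau is incubated with compound and heparin for 6 hr at 37 C, and Thioflavin T fluorescence then reports fibril load.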
# RORgamma inh: qHTS for inhibitors of ROR gamma transcriptional activity | Drosophila S2 Gal4-RORgamma UAS-luciferase reporter, 20 h | Potency, µM (top dose mostly 53.6 µM), most hits filed as inhibitors | actives 5.4% (n = 310,000); also: nearly all actives have a fitted effect of over 60% in size
# Target sequence (P51450 whole entry, looked up, the tested form may be a part): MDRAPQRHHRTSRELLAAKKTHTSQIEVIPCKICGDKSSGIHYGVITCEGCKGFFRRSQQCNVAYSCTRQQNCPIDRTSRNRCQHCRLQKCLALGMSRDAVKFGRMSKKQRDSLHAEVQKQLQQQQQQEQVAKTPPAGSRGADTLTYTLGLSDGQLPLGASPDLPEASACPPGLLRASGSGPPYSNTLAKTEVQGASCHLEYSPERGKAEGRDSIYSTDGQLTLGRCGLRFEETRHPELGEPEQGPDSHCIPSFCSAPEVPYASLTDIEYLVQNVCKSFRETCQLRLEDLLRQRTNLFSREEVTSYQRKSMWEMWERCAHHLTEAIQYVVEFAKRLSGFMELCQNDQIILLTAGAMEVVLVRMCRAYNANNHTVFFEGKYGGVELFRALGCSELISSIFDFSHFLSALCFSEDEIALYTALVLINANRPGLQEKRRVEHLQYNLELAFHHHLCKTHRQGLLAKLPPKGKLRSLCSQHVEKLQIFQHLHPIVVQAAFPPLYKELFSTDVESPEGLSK
#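 Read-out: Photinus luciferase luminescence; inhibitors lower reporter signal. Insect Schneider cells with Gal4-ROR gamma fusion under metallothionein promoter, UAS reporter; 700 uM final copper sulfate induction, 20 hr, ambient temperature.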
# A number is an active result; . = inactive; ? = inconclusive; / = not tested or not shown; [ ] = dose if it differs, or a comment. Calls follow the shape of the dose curve; as a rule, active = well fitted curve in the direction sought with a large enough effect; inconclusive = small, poorly fitted or top-dose-only effect, or another doubt; inactive = no such curve, though single readings can be large; an effect the other way counts as inactive or inconclusive.
SMILES,Tau fibril FP,VP16 counter,Tau fluor cs,Tau ThT inhib,RORgamma inh
CCOC(=O)C1(CC2CCCCO2)CCN(Cc2cc(F)ccc2-n2cccn2)CC1 (configuration not stated),.,.,.[2.34 µM],?,.
Cc1c(CCOC(=O)CC23CC4CC(CC(C4)C2)C3)sc[n+]1CC(=O)c1ccccc1,.,4.5µM,.,?,?
O=C(NNC(=O)c1ccccc1OCc1ccccc1)c1ccccc1O,/,11.2µM,/,/,6.31µM
CN(C)S(=O)(=O)c1ccc(-c2csc(N/N=C/c3ccc(O)cc3)n2)cc1,.,?,10µM[quencher],14.1µM,.
Cc1ccc2nc(Nc3ccc4[nH]c(=O)[nH]c4c3)c(-n3nc(C)cc3C)nc2c1,.,.,11µM[quencher],?,?
CC(C)CC(NC(=O)/C(=C/c1ccco1)NC(=O)c1ccc(Br)o1)C(=O)O (configuration not stated),/,.,/,/,.
S=C(Nc1ccc(Cl)cc1Cl)Nc1ccccc1Oc1ccccc1,.,?,.,.,10µM
COC(=O)CC(N)c1ccc(Br)cc1 (configuration not stated),.,.,.,.,.
Cc1ccc2c(c1)[nH]c1c(N3CCN(Cc4ccccc4)CC3)ncnc12,?,3.16µM,?,.,?
CC1Cc2ccccc2N1C(=O)CCS(=O)(=O)c1ccc2c(c1)NC(=O)CS2 (configuration not stated),/,.,/,/,.
COc1ccc2oc(-c3ccc(C)c(NC(=O)c4ccc(N5CCCCC5)c([N+](=O)[O-])c4)c3)nc2c1,?,/,.,.,/
CCCC(=O)NC(=S)Nc1cccc(NC(=O)c2ccc(Cl)cc2Cl)c1,.,?,.,.,10µM
CCOC(=O)c1ccccc1NC(=O)c1cn(CC)c2nc(C)ccc2c1=O,.,?,.,.,11µM
COc1ccc(C)cc1S(=O)(=O)N1CCCC(C(=O)N2CCOCC2)C1 (configuration not stated),/,.,/,/,.
O=C(c1ccccn1)c1conc1C(=O)c1ccc(Br)cc1,.,?,.,?,13µM
CCCCNC(=S)NNC(=O)c1ccc(Br)o1,.,.,.,.,0.794µM
CCc1ccc(C2=CC(c3cccc(Br)c3)n3nnnc3N2)cc1 (configuration not stated),.,/,.,.,/
CCOCCCNS(=O)(=O)c1ccc2c(c1)OCCO2,.,.,16µM[quencher],16µM,.
CC(C)COn1c(=S)[nH]c2ccccc2c1=O,.,10µM,.,.,2.2µM
O=C(Nc1cc(S(=O)(=O)N2CCOCC2)ccc1N1CCCC1)c1ccc2c(c1)S(=O)(=O)c1ccccc1C2=O,?,.,?,25µM,.
Cc1ccccc1OCc1n[nH]c(=S)n1Cc1ccccc1,.,?,.,.,3.5µM
Oc1ccccc1-c1cc(-c2cccc(F)c2)n[nH]1,.,?,?,.,?
Cc1ccccc1-n1c(SCC(=O)Nc2c(C)cccc2C)nc(O)cc1=O,/,.,/,/,.
CCNC(=S)NNC(=O)c1cc(-c2ccccc2C)nc2ccccc12,.,.,.,.,0.56µM
Cc1cc(C(F)(F)F)c2c(N)c(C(=O)Nc3cc(C)on3)sc2n1,.,3.98µM,.,?,7.08µM
SMILES,Tau fibril FP,VP16 counter,Tau fluor cs,Tau ThT inhib,RORgamma inh
Cc1ccc(NC(=O)C(=Cc2ccc(C(=O)O)cc2)C(=O)Nc2ccc(C)cc2C)c(C)c1,.,?,.,?,16µM
CCCN1CNC(=S)N(c2cccc(C)c2)C1,.,.,.,.,11.2µM
CCCC(=O)OCCNc1cc(Sc2nccn2C)c2nonc2c1[N+](=O)[O-],?,5.01µM,?,7.08µM,5.62µM
O=C(Nc1ccc(NC(=O)c2ccco2)cc1)c1ccc2c(c1)OCO2,?,?,.,?,22µM
Oc1ccc(Br)cc1CN1CCCCCCC1,.,.,.,.,.
O=c1c2cc(Cl)ccc2[nH]c(=S)n1Cc1cccs1,.,4.47µM,.,.,2µM
COc1ccc(-c2noc(CSc3nnc(-c4ccc(Cl)cc4)n3C)n2)cc1OC,.,/,.,?,/
CC(C)(C)C(=O)N1CCN(c2ccc(NC(=O)c3ccc([N+](=O)[O-])o3)cc2)CC1,/,14µM,/,/,?
O=C(Nc1ccccn1)c1ccco1,.,.,.,.,.
COc1ccc(S(=O)(=O)N(CCc2ccccc2)CC(=O)Nc2ccc(C)c(C)c2)cc1OC,.,/,?,.,/
CC(C)c1ccc(C(N)=S)cc1,.,18µM,.,.,4µM
CCOC(=O)c1nc(Nc2ccc(Nc3ccccc3)cc2)c2ccccc2n1,.,.,7.08µM[quencher],5.01µM,.
O=C(Nc1nccs1)c1ccc(S(=O)(=O)NCC2CCCCC2)cc1,?,.,?,.,11.2µM
O=C(Cc1ccccc1)NC1CCSc2ccccc21 (configuration not stated),/,.,/,/,.
CCN(c1ncnc2c1cnn2-c1cccc(Cl)c1)C1CCCCC1,.,/,.,.,/
CCCc1cc(=O)oc2cc(OCC(=O)NCC(O)c3ccccc3)ccc12 (configuration not stated),/,.,/,/,.
Cc1nn(C)cc1/C=N/NC(=S)Nc1ccc(Cl)cc1Cl,.,2.82µM,?,?,0.562µM
COc1ccccc1Nc1nc(N)nc(CSC(=S)N2CCN(c3ccccc3)CC2)n1,.,.,.,.,.
Cc1cc(NC(=O)c2c(-c3c(F)cccc3Cl)noc2C)no1,.,.,.,.,.
Cc1nn(-c2ccccc2)c(N)c1Sc1cccc([N+](=O)[O-])c1,.,.,.,.,.
COc1cc(/C=C2\COC/C(=C\c3ccc(O)c(OC)c3)C2=O)ccc1O,?,?,?,10µM,?
CNc1oc(-c2ccc(COc3ccc(C)cc3)o2)nc1C#N,.,/,?,.,/
CC(=O)NC12CC3CC(C1)CC(C(=O)NCc1ccc(C)cc1)(C3)C2,/,.,/,/,.
COc1ccc(Nc2cc(C(=O)NCCCN3CCN(C)CC3)c3ccccc3n2)cc1OC,.,.,?,?,.
O=C(NCc1cccnc1)C1CC(c2ccccc2O)=NO1 (configuration not stated),/,.,/,/,?
SMILES,Tau fibril FP,VP16 counter,Tau fluor cs,Tau ThT inhib,RORgamma inh
O=C(c1ccco1)N1CCN(c2c(-c3ccccc3)c3cc(Cl)ccc3[nH]c2=O)CC1,.,?,.,.,2µM
CC(C)C[C@H](NC(=O)c1nc[nH]c1C(=O)N(C)Cc1ccccc1)C(=O)OC(C)(C)C,.,.,.,.,.
Cc1cc(C(=O)Nc2nncs2)oc1C,/,.,/,/,.
O=C(NC1CCN(C(=O)N2c3ccccc3Sc3ccccc32)CC1)c1ccccc1F,.,3.55µM,.,?,?
CC1=NN(c2ccccc2)C(=O)/C1=C/c1ccc(Cl)cc1,/,.,/,/,?
COc1ccc(O)c(C(=O)c2cnc3c(c2)CN(C)C(=O)N3)c1,.,.,.,?,.
